Inconclusive results are not listed. Where a call stands in place of a potency, no number is given. A number with no mark means an inactive call. Calls of active or inactive are those of the source. Unless noted, calls come from the whole dose curve; as a rule, active = well fitted curve in the direction sought with a large enough effect; inconclusive = small, poorly fitted or top-dose-only effect, or another doubt; inactive = no such curve, though single readings can be large; an effect the other way counts as inactive or inconclusive.
How the values were obtained:
[1] = qHTS for Inhibitors of Plasmodium falciparum (DD2) proliferation (AID 504314);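 note: parasite DNA measured by SYBR Green fluorescence after red cell lysis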
Summary of the method: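 P. falciparum Dd2 is grown in erythrocytes with test compound for 72 h at 37C under 5% CO2. Growth is scored by SYBR Green I fluorescence after detergent lysis, relative to artemisinin (0.29 uM) and DMSO controls.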

[2] = qHTS for Inhibitors of Plasmodium falciparum (GB4) proliferation (AID 504315); note: nearly all actives have a fitted effect of over 50% in size
Summary of the method: (§1)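 Parasite growth measured as SYBR Green DNA fluorescence (ex 485, em 535 nm) after overnight lysis following 72 h culture at 37 °C, 0.3% parasitemia, 2.5% hematocrit. Values normalized against DMSO and 0.29 uM artemisinin controls, with plate-stack correction.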

[3] = qHTS for Inhibitors of Plasmodium falciparum (7G8) proliferation (AID 504316); note: series mostly up to about 6.7 µM; nearly all actives have a fitted effect of over 65% in size
Summary of the method: as §1

[4] = qHTS for Inhibitors of Plasmodium falciparum (HB3) proliferation (AID 504318); note: nearly all actives have a fitted effect of over 60% in size
Summary of the method: as §1

[5] = qHTS for Inhibitors of Plasmodium falciparum (CP250) proliferation (AID 504320)
Summary of the method: as §1

[6] = molecular target: Atrial natriuretic peptide receptor 1 (Homo sapiens) (UniProt P16066); test: Natriuretic polypeptide receptor (hNpr1) antagonism - Pilot CMLD screen (AID 1347052; calls by dose curve;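 note: cGMP level read as GloSensor luciferase luminescence after agonist stimulation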; note: potency is the fitted concentration of half-maximal effect)
Sequence of Atrial natriuretic peptide receptor 1 (Homo sapiens) (P16066 whole entry, looked up): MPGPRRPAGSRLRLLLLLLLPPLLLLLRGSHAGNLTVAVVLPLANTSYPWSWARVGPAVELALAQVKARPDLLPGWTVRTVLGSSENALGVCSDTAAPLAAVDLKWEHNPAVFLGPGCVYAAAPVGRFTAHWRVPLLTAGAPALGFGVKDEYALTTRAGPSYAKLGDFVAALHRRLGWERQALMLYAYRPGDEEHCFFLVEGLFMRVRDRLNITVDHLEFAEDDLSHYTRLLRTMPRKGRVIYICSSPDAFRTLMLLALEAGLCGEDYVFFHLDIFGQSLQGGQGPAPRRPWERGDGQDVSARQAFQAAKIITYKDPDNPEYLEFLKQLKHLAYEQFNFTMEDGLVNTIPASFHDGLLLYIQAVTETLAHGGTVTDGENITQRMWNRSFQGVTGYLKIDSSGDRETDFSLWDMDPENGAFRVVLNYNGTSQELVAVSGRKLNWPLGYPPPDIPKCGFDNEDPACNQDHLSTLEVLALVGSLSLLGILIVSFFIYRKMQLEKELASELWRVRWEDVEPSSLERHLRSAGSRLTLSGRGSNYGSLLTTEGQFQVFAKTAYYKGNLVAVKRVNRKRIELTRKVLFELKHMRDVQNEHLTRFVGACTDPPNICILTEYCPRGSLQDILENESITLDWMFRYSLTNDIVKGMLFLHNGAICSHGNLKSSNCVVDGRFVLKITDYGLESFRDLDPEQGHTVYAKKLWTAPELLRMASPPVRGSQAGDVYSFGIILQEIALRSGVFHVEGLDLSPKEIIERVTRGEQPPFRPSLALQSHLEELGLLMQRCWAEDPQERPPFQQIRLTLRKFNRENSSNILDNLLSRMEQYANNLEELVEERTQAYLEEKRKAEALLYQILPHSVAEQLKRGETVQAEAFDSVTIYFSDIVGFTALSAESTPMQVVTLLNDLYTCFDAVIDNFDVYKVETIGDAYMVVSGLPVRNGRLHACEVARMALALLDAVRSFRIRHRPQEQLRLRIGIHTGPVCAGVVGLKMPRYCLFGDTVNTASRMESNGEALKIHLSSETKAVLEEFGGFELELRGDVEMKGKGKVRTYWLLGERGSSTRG

| Structure (SMILES) | Potency [1] | Potency [2] | Potency [3] | Potency [4] | Potency [5] | Potency [6] | activity, negative = inhibition [1] |
| --- | --- | --- | --- | --- | --- | --- | --- |
| CC(=O)OC[C@H]1O[C@H](CC=NO[C@H](C)c2cn([C@@H]3COC[C@@H]3O)nn2)C=C[C@@H]1OC(C)=O | inactive | inactive | inactive | inactive | inactive | inactive |  |
| C[C@H]1C[C@@H](C)O[C@@]2(C1)C(=O)N(CC1CC1)c1ccccc12 | inactive | inactive | inactive | inactive | inactive | inactive |  |
| C=C=CCCN1C(=O)NC(c2ccccc2)C(C(=O)OC)=C1C (stereo not given) | inactive | inactive | inactive | inactive | inactive | inactive |  |
| CCCCCCCC=CC1=CC2(C)CC1(C)C(CCCCCCC)CC2=O (stereo not given) | inactive | inactive | inactive | inactive | inactive | inactive |  |
| C=CC[C@@](C(C)=O)(C(=O)OC)[C@@H](NC(=O)OC(C)(C)C)c1ccccc1 | inactive | inactive | inactive | inactive | inactive | inactive |  |
| COC(=O)CCCC1=CC2=C(c3ccccc3)C(=O)C(C)(OC(=O)C3CCCC3)C(=O)C2=CN1C1CCCCC1 (stereo not given) | inactive | inactive | inactive | inactive | inactive | inactive |  |
| C[C@@H]1CC[C@H]2C(=O)N(Cc3cccc([N+](=O)[O-])c3)C[C@@H](O)CN2[C@@H]1c1cccc(Br)c1 | inactive | inactive | inactive | inactive | inactive | inactive |  |
| CC(C)=CCCC(C)=CCON=C1C[C@@H](O)[C@@H](O)[C@@H]2[C@H]3C(=O)N(C[C@@H]4CCCO4)C(=O)[C@@H]3CC[C@H]12 | inactive | inactive | inactive | inactive | inactive | inactive |  |
| CCN1C(=O)[C@@H]2[C@H]3[C@H](O)[C@H](O)CC(=NOCC[C@@H]4C=C[C@H](OC(C)=O)[C@@H](COC(C)=O)O4)[C@@H]3CC[C@H]2C1=O | inactive | inactive | inactive | inactive | inactive | inactive |  |
| COC[C@H]1O[C@]2(c3ccccc3)CO[C@@H]1[C@@H](C=Cc1ccccc1)C2 | inactive | inactive | inactive | inactive | inactive | inactive |  |
| CCN1C(=NCc2ccc3c(c2)OCO3)NC(CCc2ccccc2)C(C(=O)OC)=C1C (stereo not given) | inactive | inactive | inactive | inactive | inactive | inactive |  |
| C=CCN1c2ccccc2[C@]23CCC(=O)N(CCOC)C2=NC(C(=O)OC)=C(C(=O)OC)[C@H]13 | inactive | inactive | inactive | inactive | inactive | inactive |  |
| O=C1CCCC1C(O)c1ccc2ccccc2c1 (stereo not given) | inactive | inactive | inactive | inactive | inactive | inactive |  |
| CC(C)=CCCC(C)=CCON=C1C[C@@H](O)[C@@H](O)[C@@H]2[C@H]3C(=O)N(c4cccc(Oc5ccccc5)c4)C(=O)[C@@H]3CC[C@H]12 | inactive | inactive | inactive | inactive | inactive | inactive |  |
| CCN1C(=O)[C@@H]2[C@H]3[C@H](O)[C@H](O)CC(=NOC[C@@H](C)[C@H](OCc4ccccc4)C(C)C)[C@@H]3CC[C@H]2C1=O | inactive | inactive | inactive | inactive | inactive | inactive |  |
| COc1ccc2c(c1)O[C@@H](c1ccc3c(c1)OCO3)[C@H](O)C2=O | inactive | inactive | inactive | inactive | inactive | inactive |  |
| C=CCOC(=O)NC(c1ccc(F)c(F)c1)C(C(C)=O)C(=O)OC (stereo not given) | inactive | inactive | inactive | inactive | inactive | inactive |  |
| COC(=O)CC=C[C@@H](C)[C@@H](C=NOC[C@@H](O)[C@H]1O[C@@H]2OC(C)(C)O[C@H]2[C@@H]1O)OC | inactive | inactive | inactive | inactive | inactive | inactive |  |
| COC(=O)CCCC1=CC2=CC(=O)C(C)(OC(=O)c3cccs3)C(=O)C2=CN1C1CC1 (stereo not given) | inactive | inactive | inactive | inactive | inactive | inactive |  |
| COCCN1C=C2C(=O)C(C)(OC(=O)C3CCCC3)C(=O)C=C2C=C1c1ccsc1 (stereo not given) | inactive | inactive | inactive | inactive | inactive | inactive |  |
| CCCCS(=O)(=O)N1CCc2nc(-c3ccccc3)c3c(c2C1)CO[C@@H](C)C3 | inactive | inactive | inactive | inactive | inactive | inactive |  |
| CCOC(=O)CN1C(=O)[C@@]2(CC(C)=C[C@@H](COCc3ccccc3)O2)c2ccccc21 | inactive | inactive | inactive | inactive | inactive | inactive |  |
| CC[C@H](C)[C@@H](NC(=O)O[C@H]1C(=O)c2ccc(OC)cc2O[C@@H]1c1ccc2c(c1)OCO2)C(=O)OC | inactive | inactive | inactive | inactive | inactive | inactive |  |
| COc1ccc2ccccc2c1-c1c(OC)ccc2ccccc12 | inactive | inactive | inactive | inactive | inactive | inactive |  |
| COC(=O)CC=C[C@@H](C)[C@H](OC)c1c(Br)ccc2c1OCO2 | inactive | inactive | inactive | inactive | inactive | inactive |  |

| Structure (SMILES) | Potency [1] | Potency [2] | Potency [3] | Potency [4] | Potency [5] | Potency [6] | activity, negative = inhibition [1] |
| --- | --- | --- | --- | --- | --- | --- | --- |
| C[C@@H]1C=CCCO[C@]12C(=O)N(Cc1ccc(F)cc1)c1cccc(Br)c12 | inactive | inactive | inactive | inactive | inactive | inactive |  |
| COc1ccc(-c2nc(-c3ccccc3)oc2Nc2ccc3ccccc3c2)cc1 | inactive | inactive | inactive | inactive | inactive | inactive |  |
| CCCCC#C[C@@H]1C=C[C@H](Oc2ccc(C(=O)OC)cc2)[C@@H](COC(=O)OCC)O1 | inactive | inactive | inactive | inactive | inactive | inactive |  |
| CC1(OC(=O)c2cccs2)C(=O)C=C2C=C(c3ccsc3)OC=C2C1=O (stereo not given) | inactive | inactive | inactive | inactive | inactive | inactive |  |
| COC1=C[C@H](C(=O)NCCOC(C)=O)[C@@]2(C)Cc3ccccc3[C@@H]2CC1=O | inactive | inactive | inactive | inactive | inactive | inactive |  |
| COc1cccc([C@@H]2[C@@H](C)CC[C@@H]3C(=O)NC[C@H](O)CN32)c1 | inactive | inactive | inactive | inactive | inactive | inactive |  |
| COC(=O)N[C@@H](c1ccco1)[C@]1(C(C)=O)CCCC1=O | inactive | inactive | inactive | inactive | inactive | inactive |  |
| COC(=O)C1=C(C)N(CCC(C)O[Si](C)(C)C(C)(C)C)C(=O)N(C(C)=O)C1c1ccccc1 (stereo not given) | inactive | inactive | inactive | inactive | inactive | inactive |  |
| C=CCNC(=O)N1CCc2nc(-c3ccccc3)c3c(c2C1)CO[C@@H](C)C3 |  | inactive | inactive | inactive | inactive | inactive | -1.14% [at 1.12 µM] |
| C=COCCN1C=C(C(=O)OCC)C(c2ccccc2)NC1=O (stereo not given) | inactive | inactive | inactive | inactive | inactive | inactive |  |
| CCOC(=O)NN=C1C[C@@H](O)[C@@H](O)[C@@H]2[C@H]3C(=O)N(Cc4ccccc4)C(=O)[C@@H]3CC[C@@H]12 | inactive | inactive | inactive | inactive | inactive | inactive |  |
| COC(=O)CCCC1=CC2=C(c3ccccc3)C(=O)C(C)(OC(=O)C3CCCC3)C(=O)C2=CN1CCN1CCOCC1 (stereo not given) | inactive | inactive | inactive | inactive | inactive | inactive |  |
| COC(=O)[C@@]1(C=C2c3ccc(OC)cc3[C@@H](OC)[C@@H]2C)[C@@H]2C=CC[C@@H]21 | inactive | inactive | inactive | inactive | inactive | inactive |  |
| C[C@H](ON=C1[C@H]2CCn3c(=O)n(-c4ccccc4)c(=O)n3[C@@H]2[C@H](O)[C@@H]2O[C@H]12)c1cn([C@H](CO)Cc2ccccc2)nn1 | inactive | inactive | inactive | inactive | inactive | inactive |  |
| CC1(OC(=O)C2CCCC2)C(=O)C=C2C=C(c3ccsc3)N(C(CO)CO)C=C2C1=O (stereo not given) | inactive | inactive | inactive | inactive | inactive | inactive |  |
| C[C@H]1C[C@@H](C)O[C@@]2(C1)C(=O)Nc1ccccc12 | inactive | inactive | inactive | inactive | inactive | inactive |  |
| CCOC(=O)CN1C(=O)N[C@@H](c2ccccc2)[C@H](C(C)=O)[C@H]1C | inactive | inactive | inactive | inactive | inactive | inactive |  |
| CC12C=C(C=CC=Cc3ccco3)C(C)(C1)C(C=Cc1ccco1)CC2=O (stereo not given) | inactive | inactive | inactive | inactive | inactive | inactive |  |
| COC(=O)C1=C(C)[C@@H](O)[C@@H](C)[C@](C)(c2cc(OC)c(C)c(OC)c2COc2ccccc2)O1 | inactive | inactive | inactive | inactive | inactive | inactive |  |
| COC(=O)C1=C(C(=O)OC)[C@@H]2N(C)c3ccccc3[C@@]23C[C@@H](C(=O)OC)N(C(=O)c2ccc(Br)cc2)C3=N1 | inactive | inactive | inactive | inactive | inactive | inactive |  |
| CC(C)(C)c1ccc(O[C@@H]2[C@H](O)CO[C@H]2C=CC#Cc2ccccc2)cc1 | inactive | inactive | inactive | inactive | inactive | inactive |  |
| CC(C)CON=C1C[C@@H](O)[C@@H](O)[C@@H]2[C@H]3C(=O)N(C[C@@H]4CCCO4)C(=O)[C@@H]3CC[C@@H]12 | inactive | inactive | inactive | inactive | inactive | inactive |  |
| CCC(=O)C[C@@H](NC(=O)OC)c1ccccc1 | inactive | inactive | inactive | inactive | inactive | inactive |  |
| CC(=O)OC[C@H]1O[C@H](CC=NOC[C@@H](O)[C@H]2O[C@@H]3OC(C)(C)O[C@H]3[C@@H]2O)C=C[C@H]1OC(C)=O | inactive | inactive | inactive | inactive | inactive | inactive |  |
| CC(CCC#N)[N+](=O)[O-] (stereo not given) | inactive | inactive | inactive | inactive | inactive | 5.31 µM (active) |  |
